Our source for the INHIBITION values is ChEMBL document CHEMBL4513216, “Probing the Open Global Health Chemical Diversity Library for Multistage-Active Starting Points for Next-Generation Antimalarials” (ACS Infect Dis, 2020).

Molecules are shown by their SMILES. Among all 69,000 compounds or so, about 8,600 (12%) showed an effect of 50% or more. For the sample, strong results were picked, then their nearest neighbours and some compounds at random.

In this experiment the test system is Plasmodium berghei. Briefly: Screen against P. berghei liver stage (PbLuc), transformed with Luciferase, at 10uM. The format is functional, HepG2. As to conditions: tested at 10 uM.
As for `COCc1ccc(C(=O)N2CCC(Oc3ccccc3OC)CC2)s1`, the INHIBITION was found to be -3.83%.

Consider `Cc1ccc2c(c1)SCC(=O)N2CC(=O)N1CCCC1c1cc(C)no1` (stereo not given), for which the INHIBITION was -40.6%.

For the molecule `Oc1ccc(Cl)cc1CNCc1ccccc1C(F)(F)F`, the INHIBITION came to 16.6%.

Turning to `CCC(C)NC(=O)c1ccc(NC(=O)CCc2ccncc2)c(C)c1` (stereo not given), the INHIBITION is 39%.

Take `Cc1c(Cl)cc(C(=O)NCCc2ncnn2C)cc1Cl`: the INHIBITION stood at 42%.

As to `Cc1cn(Cc2ccc(F)c(F)c2)nc1N`, the INHIBITION is reported as 70.8%.

`c1ccc(-n2ncc(CN3CCCC3Cn3cccn3)n2)cc1` (stereo not given): the INHIBITION is recorded as -0.75%.

`COCC1c2nnn(CC3CC3)c2CCN1C(=O)c1ccnnc1` (stereo not given): the INHIBITION was -16.2%.

For the molecule `O=C(c1cccnc1)N1CCCC2(COCCN(c3ccccc3)C2)C1` (stereo not given), the INHIBITION is 29.7%.

For `CNS(=O)(=O)c1ccc(CNC(=O)c2cccc(C)n2)cc1`, the INHIBITION was found to be 37.4%.

Consider `Cc1ccc(F)cc1S(=O)(=O)N1C[C@@H](C)[C@@](C)(O)C1`, for which the INHIBITION is recorded as 43.6%.

With `CCC(CCN)n1ccc(C(F)(F)F)n1` (stereo not given), the INHIBITION turned out to be 35.2%.

Regarding `CN1CCN(Cc2nnc(C3CCN(S(C)(=O)=O)CC3)n2C)CC1`, the INHIBITION is listed as -14.3%.

For `Nc1nnc(Cn2nnc(-c3ccccc3F)n2)s1`, the INHIBITION is reported as 61.8%.

With `CC(c1ccco1)N(C)Cc1cc2cc3c(cc2[nH]c1=O)OCO3` (stereo not given), the INHIBITION was 16.9%.

Take `Cc1noc(C)c1CN1CCOCC12CCN(c1cnccn1)CC2`: the INHIBITION is 34.9%.

For the molecule `Cc1csc2c(=O)n3c(nc12)CCN(C(=O)c1cccnc1)CC3`, the INHIBITION was found to be 36.4%.

Turning to `CNC(=O)NC(=O)CCN1CCOC(c2ccc(Br)cc2)C1` (stereo not given), the INHIBITION was -65.1%.

Regarding `Cn1cc(CN2CCCC(n3c(=O)oc4ccccc43)C2)cn1` (stereo not given), the INHIBITION was 2.14%.

For `COc1cc(C2c3c(n[nH]c3C)N=C3COC(=O)C32)cc2c1OCO2` (stereo not given), the INHIBITION turned out to be 58.1%.

In the case of `O=C(NCc1ccncc1)C1CN(c2nc3ccccc3s2)CCN1` (stereo not given), the INHIBITION worked out at 30.4%.

For the molecule `CCOCC1c2c(ncn2C(C)C)CCN1C(=O)CC` (stereo not given), the INHIBITION was 29.8%.

`Cc1nc(CN2CC3(CCN(c4cnccn4)C3)CC2=O)cs1` (stereo not given): the INHIBITION is 35.8%.

As for `CC(C)N1CC2(CCCN(c3ccccn3)C2)CCC1=O` (stereo not given), the INHIBITION stood at -9.18%.

Take `O=C(c1ccsc1)N1C[C@@H]2CCN(C(=O)c3cscn3)[C@@H]2C1`: the INHIBITION is on record as 27.5%.

Consider `CCOc1cc(C)nc(N2CCN(C(=O)c3cnc[nH]3)CC2)n1`, for which the INHIBITION was -3.2%.

On to `Cc1nc(CN2CCc3nc(NC(C)C)nc(C)c3C2)cs1`, for which the INHIBITION is given as 46.7%.

As to `CCOCC1CN(C(=O)Cc2ccccn2)Cc2c1cnn2CC` (stereo not given), the INHIBITION stood at 42.7%.

Consider `O=C(Nc1ccc(OCc2cccc(F)c2)c(F)c1)C1COCCO1` (stereo not given), for which the INHIBITION was 78.4%.

Turning to `COc1ccc(NC(=O)Nc2cnc(N3CCN(C)CC3)nc2)cc1Cl`, the INHIBITION is reported as 45%.

On to `c1ccc2oc(CN3CCCC3c3noc(C4CC4)n3)nc2c1` (stereo not given), for which the INHIBITION was -87.5025%.

For the molecule `CC(C)Nc1ncnc2c1CCN(C(=O)CN(C)C)CC2`, the INHIBITION is on record as 36.9%.

As to `CNC(=O)[C@@H]1C[C@@H](N)CN1C(=O)CCSCc1ccccc1`, the INHIBITION was found to be -15.1%.

As for `CCCc1nc(CNc2ccc(F)c(F)c2)no1`, the INHIBITION is on record as -9.51%.

For the molecule `CCOC1COC2(CCN(S(=O)(=O)c3ccc(F)cc3)CC2)C1` (stereo not given), the INHIBITION is 45.7%.

With `COc1coc(C(=O)Nc2ccncc2)cc1=O`, the INHIBITION is listed as 14.3%.

With `CC(C)C1SCC(=O)Nc2c1cnn2-c1ccc(F)cc1` (stereo not given), the INHIBITION amounted to 8.99%.

With `Cc1oc(-c2cc(F)cc(F)c2)nc1CN1C[C@@H](C)NC[C@@H]1C`, the INHIBITION was found to be -6.61%.

As for `N#CC1(C(=O)N2C[C@H](Nc3ncccn3)[C@@H](C3CC3)C2)CCOCC1`, the INHIBITION is given as -28.4%.

In the case of `Clc1ccc2oc(C3CCN(Cc4cccnc4)CC3)nc2c1`, the INHIBITION came to 73.4%.

Consider `CCC(CO)NCc1ccc(-c2ccc(Br)cc2)o1` (stereo not given), for which the INHIBITION is -11.6%.

In the case of `CSc1[nH]c(=O)c(C(=O)N2CCCC2c2cccs2)cc1C#N` (stereo not given), the INHIBITION is reported as 53.3%.

On to `Cc1cnn(CC2CCCN2Cc2coc(-c3cccc(F)c3)n2)c1` (stereo not given), for which the INHIBITION stood at 80.8%.

Turning to `CCNc1cc2c(nn1)CCN(C(=O)c1cc3nc(C)ccc3o1)C2`, the INHIBITION is given as 35.3%.

Regarding `NC(=O)c1cc2c(nc1Oc1ccccc1CN1CCCCC1)CCC2`, the INHIBITION came to 27.4%.

Turning to `Cc1nc(CN2CCCC(NCc3ccsc3)C2)no1` (stereo not given), the INHIBITION is 20.1%.

In the case of `CC(=O)NCCNC(=O)c1cnc(C(C)(C)C)s1`, the INHIBITION is listed as 30.6%.

As to `Cn1cc(C(=O)OC2CN(c3nc4c(C(F)(F)F)cccc4s3)C2)nn1`, the INHIBITION is on record as -45.6%.

For `COc1cc(C(=O)N2CCO[C@H]3[C@H](OCC4CC4)CC[C@@H]32)ccc1F`, the INHIBITION came out at 30.5%.

Consider `CSc1ccc(C(C(=O)O)N2CCOCC2)cc1` (stereo not given), for which the INHIBITION amounted to 41.2%.

On to `CC(C)N(Cc1ccc(C#N)cc1)C(=O)Nc1ccncc1`, for which the INHIBITION is reported as 44%.

For the molecule `CC(C)NC(=O)N1CCc2onc(C(=O)NCCN(C)C)c2C1`, the INHIBITION was 95.7%.

As for `Nc1nccnc1CC1CCCN(Cc2ccnc3ccccc23)C1` (stereo not given), the INHIBITION is given as 78.7%.

For the molecule `Cc1oncc1C(=O)N1CC[C@H]2[C@@H]1CCC(=O)N2CC1CCOCC1`, the INHIBITION turned out to be 56.4%.

In the case of `O=C(C1=COCCO1)N1CC(Oc2nc3c(Cl)cccc3s2)C1`, the INHIBITION came out at 74.6%.
